Measurements: the supplement of paper PMC6555819

How the values were obtained:
Assay in all cases: PBM binding z-score (relative to random genomic background probes); higher = stronger binding; sequences stand for … in GC…GCGATTGACAGCGTAGAATGAAGG
[1] = system: RARb homodimer (NR concentration 270 nM)
Procedure, shortened: (§1)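 Ligand-free nuclear receptor dimers were bound for 1 h to custom Agilent 4×180K protein-binding microarrays. Detection used antibodies against each partner (one per run). Binding z-scores rest on regression-normalized fluorescence, with random background probes as the reference.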

[2] = system: RARg:RXRa (NR concentration 270 nM, RXRa partner concentration 90 nM)
Procedure, shortened: as §1

[3] = system: RARg homodimer (NR concentration 270 nM)
Procedure, shortened: as §1

[4] = system: RXRa DBDmut IVT, anti-RXR (DBD mutation: RXRa K156A/R161A, NR concentration 90 nM)
Procedure, shortened: as §1

[5] = system: RXRa homodimer (NR concentration 180 nM)
Procedure, shortened: as §1

[6] = system: THRa:RXRa (NR concentration 90 nM, RXRa partner concentration 90 nM)
Procedure, shortened: as §1

[7] = system: THRa homodimer (NR concentration 90 nM)
Procedure, shortened: as §1

[8] = system: VDR homodimer (NR concentration 270 nM)
Procedure, shortened: as §1

Sequence | PBM binding z-score [1] | PBM binding z-score [2] | PBM binding z-score [3] | PBM binding z-score [4] | PBM binding z-score [5] | PBM binding z-score [6] | PBM binding z-score [7] | PBM binding z-score [8]
CCTGCTGGGCCATTCAGAGGTCATTGATCATATG | 4.1 | 4.63 | 3.19 | 1.05 | 3.79 | 3.24 | 1.12 | 3.17
TAGCCTTGGTCATTGGGCCAGTATAGTACGCATC | 0.501 | 0.238 | 0.477 | -0.637 | 0.0749 | -0.206 | -0.231 | -0.72
CCGACTGGGGCAGAAAGGTTACCACACCATCCGG | 2.28 | 1.77 | 1.41 | -0.654 | 1.84 | 1.01 | -0.368 | -0.223
GATACAGGGTCAGCTAGAGGCCAGAGTTTGGAAA | 3.66 | 6.53 | 4.92 | 1.38 | 4.29 | 3.04 | 0.526 | 1.17
AGAACGAGGGCAATGAGTTAATAGCACGGGTGGC | 1.08 | 1.43 | 1.51 | 1.74 | 0.7 | 0.999 | -0.107 | 1.99
CCTAGCAGGCCAATCTGGGTGACTCAAGGCTTGA | -0.195 | -0.294 | -0.326 | -0.391 | -0.592 | 2.16 | -0.548 | -0.648
ATCTCTAGGTAACCTAGTTCAGTGAATGCCGAAC | 1.27 | 0.609 | 0.668 | 0.329 | 0.722 | 1.61 | 0.673 | 0.972
AGTCAAAGTTCACTAGGTGACGTAAGATTCAGCT | 4 | 5.11 | 5.68 | 4.42 | 3.96 | 2.33 | 0.0713 | 3.73
GCGACTGGGGCAAAGCAAGTTACCATAAGGTTGG | 0.158 | 0.0953 | 0.244 | -0.247 | 0.26 | 0.526 | -0.346 | -0.341
TCTGCTAGGTCAGTTGGACAGCTAACGAGCTGCC | 1.99 | 2.24 | 3.47 | 0.472 | 0.621 | 1.12 | -0.399 | -0.808
CCTACTAGGCCAAGGTCATTGATCAGTCAAAGCA | 3.74 | 3.86 | 3.68 | 2.31 | 3.64 | 3.52 | 3.01 | 3.34
TCTTGTAGATCTAAGGTTAAGAAAGCCGAAGCCT | 0.513 | 0.36 | 0.019 | 1.06 | 1.21 | 2.16 | 1.26 | -0.0148
CCTACTGGGCCATCAGGTCATTGAAATCAACGTT | 2.46 | 1.85 | 2.14 | 0.155 | 1.18 | 3.07 | 2.88 | 1.02
GCTCGGAGGACAAGGACAGAGCTTTGTCCGTAGA | 0.139 | -0.0807 | 0.418 | -0.45 | -0.592 | 1.31 | 0.61 | -0.639
CGTCCAAGGCCAGAGAGGTCAGTGAATGCCGAGT | 4.2 | 3.05 | 4.27 | 1.06 | 2.22 | 2.77 | 0.817 | 2.55
AGAATGAGGTTATACGTAGTTCAGGGAAGAAAGT | 1.63 | 3.82 | 1.45 | 1.54 | 2.57 | 2.55 | 0.588 | 1.61
CCTCGGAGGACAACAGCAGGTCAGAGCTGCCAGA | 2.46 | 2.16 | 2.22 | 0.024 | 0.692 | 2.01 | 0.482 | 0.0855
CGAACTAGGTCAGTGACAGGACAGTGAATAGTAA | 2.76 | 3.47 | 3.9 | 0.653 | 1.34 | 1.98 | 0.499 | 0.295
CCTTACGGGTCACTCCAGGGTATAGCATCGGAGT | 2.55 | 4.23 | 4.17 | 0.964 | 4.2 | 4.35 | -0.222 | 0.88
ATCTCTAGGTAACAAGTCCAGTGAAAGAGAGGAC | 0.709 | 0.499 | 0.722 | 0.0341 | 0.552 | 0.997 | 0.64 | 0.635
GCTGCTAGGTCAACTGATTGTCAGCTAAAGCTCG | 3.35 | 4.28 | 4.95 | 1.3 | 2.55 | 2.89 | 0.691 | 0.00113
CTCGAAAGATCGGTTGAGGTGAGTATACGGATAA | -0.106 | -0.00103 | -0.0275 | -0.15 | 0.118 | 3.31 | 0.715 | -0.316
TCGAGGAGGTTAGTCGGGGCATTCAGCCAACATA | 1.08 | 0.581 | 0.486 | 0.514 | 0.67 | 2.08 | 0.602 | 1.04
TCTTGTAGAGCAACAGGAGGTTAAGAAAGATCGA | 0.136 | 0.269 | 0.0354 | 0.0247 | 0.479 | 0.705 | -0.732 | -0.241
ACAGCCAGGTGAGTGAAGGTAACTCAGCTGGACG | -0.424 | -0.155 | -0.0105 | -0.98 | -0.177 | 1.46 | -0.534 | -0.751
TTACCAAGGTGGAGGTCGTTGATCCCTCTGTAGA | 1.15 | 0.155 | -0.0331 | 0.0989 | 1.41 | 1.4 | 0.145 | 1.32

Sequence | PBM binding z-score [1] | PBM binding z-score [2] | PBM binding z-score [3] | PBM binding z-score [4] | PBM binding z-score [5] | PBM binding z-score [6] | PBM binding z-score [7] | PBM binding z-score [8]
GGAACGAGGGCATCCGAGTTGATAGCATGGCGAT | 0.756 | 1.28 | 1.71 | 2.26 | 0.974 | 3.08 | -0.359 | 2.33
TCGAGTAGGTTACCAATGGGGGATTCAGCTTTCT | 0.472 | 1.09 | 0.478 | 0.789 | 0.767 | 0.805 | 0.162 | -0.0448
CGTCCAAGGTCAACGGTCAGTGAAGAGATGACGG | 4.55 | 6.08 | 6.47 | 3.36 | 5.56 | 4.13 | 2.62 | 2.15
ATCGAAATGTCGAGGTGAGTATAGAGAAAGGGAA | -0.158 | 0.381 | 0.595 | -0.737 | 0.198 | 1.24 | 0.217 | -0.583
GCTGCTAGGTCAGGTTGGTCAGATAACGGGTACG | 2.53 | 2.71 | 3.5 | 0.652 | 1.12 | 1.84 | 0.684 | 1.02
TCGAGCAGGTTACCAATGGGGCATTCAGCTTTCT | 0.557 | 1.36 | 0.389 | -0.436 | 0.616 | 0.235 | -0.786 | -0.843
CCGAGTAGGTTATGTGGCATTCAGGCAACGGTGA | 0.908 | 0.273 | 0.223 | 0.434 | 0.208 | 0.162 | 0.415 | 0.153
TTACCAAGGTGAATGTCGTTGATCCCTCTGTAGA | 0.851 | 0.459 | 0.367 | 0.1 | 0.711 | 1.82 | 0.923 | -0.448
ACTATTAGTTGACTTAGCGCAACCGATACGACGC | -0.331 | 0.0723 | 0.494 | 0.553 | 0.244 | -0.258 | -0.16 | 0.12
CGAACTAGGTCAGAACAGAACAGTGAAGGATGAT | 1.65 | 2.36 | 3.14 | 0.286 | 1.16 | 1.34 | -0.073 | -0.0834
ACTTACGGGTCAACGAGGTTATAGGACGCGTATA | 3.83 | 5.63 | 5.28 | 2.24 | 6.33 | 4.32 | 1.19 | 3.27
GCGACTGGGGCATCAGCAGGTTCCCATAACTTAA | 0.194 | -0.00118 | -0.0802 | -0.281 | -0.0306 | -0.0535 | -0.272 | -0.434
GGTGCTAGGTCAGGTTGGTCAGCTAACGGGTACG | 3.2 | 2.9 | 4.21 | 0.112 | 1.38 | 1.94 | 1.19 | 0.971
CCAATTAGTTGACCATAAGGGCAACCGAAGCTCG | 2.16 | 1.22 | 1.02 | 0.647 | 0.634 | 1.98 | 1.5 | 0.962
CGCCAAAGTTCAAGGTAACGTAACAGAAAGCAGC | 4.05 | 5.2 | 5.94 | 4.68 | 4.57 | 2.96 | 1.28 | 3.03
CCAACTAGGTCACCGGAAGGTCAAAGTCCGCATG | 5.63 | 8.38 | 7.43 | 2.32 | 7.28 | 4.43 | 3.16 | 3.75
ATTGAAAGGTCGTGAGGTGAGTATACAGAAAGGC | 3.49 | 4.76 | 4.06 | 1.2 | 5.39 | 3.77 | 1.94 | 1.4
ACTTATGGGTCAACGAGGTTATAGCACGCGTATA | 3.67 | 5.04 | 5.1 | 1.92 | 5.18 | 3.79 | 1.03 | 2.82
TCTTGTGGATCAAAGGTTAAGAAAGCCGAAGCCT | 1.42 | 1.5 | 0.798 | 0.751 | 3.43 | 1.47 | -0.309 | -0.0408
ACTAGCAGGCCAAGTTTGGGGCACTCAAACAAAG | 0.455 | 0.443 | 0.463 | -0.0962 | -0.356 | 0.348 | -0.409 | -0.166
CCTTACGTGTCAAGGTTATAGCACGGGTGGTACG | 1.28 | 1.34 | 1.35 | -0.145 | 1.11 | 1.57 | 0.906 | 0.926
TAGCCTAGGTCATGCGGGCCAGGATAGTGTCGGC | 3.1 | 3.77 | 4.7 | 0.23 | 2.94 | 3.06 | 0.933 | 0.706
GCGACTGGGGCAAAGCAGGTAACCATAAGGTTGG | 0.207 | 0.0978 | 0.448 | -0.914 | 0.117 | 2.89 | -0.129 | -0.329
CCTAGTTGGTCTAGGTCACACACGCTATAGGTAC | 3 | 2.36 | 2.69 | 0.925 | 1.88 | 2.99 | 2.78 | 1.78
TCATATTGGTAAACAGGTGAAAGTCCGTAAGTTA | 0.882 | 0.412 | 0.0109 | 1.5 | 0.951 | 0.634 | 0.5 | 0.487
CCTGCTAGGGCAATGGTCAGCTAAAGCAGCTCGC | 0.431 | 0.176 | 0.604 | -0.414 | -0.159 | -0.164 | -0.86 | -0.814
